# Measured values: PubChem BioAssay (NCI)
# This is part of a sample that, as a whole, favours compounds with a hit. Of some 83,000 tested, about 20% had one in any assay.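 The endpoint reported here, percent growth, reads 100 for growth as untreated, 0 for no net growth and -100 for all cells dead.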 Values without a mark were called inactive. Activity calls are given as the source filed them. How the source made its calls: active means growth percent below 10; inactive means the rest.
# Test system: HL-60(TB) leukemia
# Assay: NCI-60 one-dose screen, 48 h (100 = growth as untreated, 0 = no growth, -100 = all killed)
# Conditions: 10 µM unless noted
row,SMILES,growth
1,O=C(CN1C(=O)/C(=C/c2ccco2)SC1=S)NCCc1c[nH]c2ccc(F)cc12,95.9%
2,NC(=O)N/N=C\c1ccc([N+](=O)[O-])o1,120%
3,Cc1nccc2c3ccc(OCc4cn(Cc5ccc(Br)cc5)nn4)cc3n(CCCc3ccccc3)c12,89%
4,CCN1C(=O)N(CC)C2C1NN=c1s/c(=C\c3ccccc3Br)c(=O)n12 (centres undefined),-40.7% (active)
5,Cc1cc(Cl)nc(Nc2ccccc2)n1,78.1%
6,COc1ccccc1/C=N\NC(=S)Nc1ccc(F)cc1,94.5%
7,c1ccc(CCn2cccc2)nc1,1.63% (active)
8,COc1nc2c(c(=O)n1C)CN(c1ccccc1)C(=O)CN2C,93% [100 µM]
9,Cc1cc(C(=O)Nc2ncnc3nc[nH]c23)no1,91.1%
10,Nc1c2c(nc3ccc(Cl)cc13)CC(c1ccc(O)cc1)CC2=O (centres undefined),18.9%
11,N#Cc1c(NC(=O)c2cccs2)[n+]([O-])c2cc(C(F)(F)F)ccc2[n+]1[O-],89%
12,COCCn1cc(-c2csc(-c3cn(C)c4ccc(F)cc34)n2)c2cccnc21,84.7%
13,CC(=O)C(=Cc1ccc(C=C(C(C)=O)C(C)=O)cc1)C(C)=O,7.08% (active)
14,O=C1OC(c2ccccc2)C(O)=C1c1ccccc1 (centres undefined),101%
15,CC(C)[C@@H]1CC[C@]2(C(=O)NCCCCN=C(N)N)CC[C@]3(C)[C@H](CC[C@@H]4[C@@]5(C)CCC(=O)C(C)(C)[C@@H]5CC[C@]43C)[C@@H]12,13.5%
16,CCCCCCCCCCCC1=NCCCN1CCCC,104%
17,O=C(Nc1cc(F)cc2cccnc12)c1cnc(N2CCNCC2)cn1,77.1%
18,CCCCN1CCCC[C@@H]1C(=O)N[C@H](C(=O)N(C)[C@H](CCc1nc(C(=O)N[C@@H](Cc2ccccc2)C[C@H](C)C(=O)OC)cs1)C(C)C)C(C)C,5.08% (active)
19,Cn1ccc2c1CC1CN(Cc3ccco3)C(=O)C1C2C(=O)O (centres undefined),98.8%
20,CC1=C(C(=O)/C=C/c2ccc(N(C)C)cc2)C(c2ccccc2)NC(=S)N1 (centres undefined),99.4%

row,SMILES,growth
1,CCOC(=O)C(Nc1ccccc1)C(=O)OCC,101%
2,NC(=S)N/N=C\c1nccc2c(N)cccc12,-10.4% (active)
3,Oc1ccc(N=Nc2ccc(N=Nc3ccccc3)cc2)cc1,7.35% (active)
4,CCN(CC)C(=O)c1cccnc1,93.8%
5,O=C(NCc1cn(Cc2cccc(Oc3ccccc3)c2)nn1)c1cccnc1NCc1ccc(Cl)cc1,3.88% (active)
6,COc1cc(OC)c(C(=O)/C=C/c2cccc(C#N)c2)c(OC)c1,-8.6% (active)
7,N=c1sc(Cc2cc(Cl)ccc2Cl)cn1CC(=O)c1ccccc1,29.6%
8,O=C(Cn1nnc2ccccc21)N/N=C/c1ccccc1F,107%
9,OCC12CCCC(CO)(COC1)C2O (centres undefined),118%
10,O=C(O)c1ccccc1C(F)(F)F,100%
11,O=C1CC[C@@H]2CCCC[C@@H]2C1,110%
12,CO[C@H]1C[C@@H]2CC[C@@H](C)[C@@](O)(O2)C(=O)C(=O)N2CCCC[C@H]2C(=O)O[C@H]([C@H](C)C[C@@H]2CC[C@@H](OP(C)(C)=O)[C@H](OC)C2)CC(=O)[C@H](C)/C=C(\C)[C@@H](O)[C@@H](OC)C(=O)[C@H](C)C[C@H](C)\C=C/C=C/C=C/1C,76.4%
13,O=C(/C=C/c1sc(Cl)nc1Cl)c1ccc(Br)cc1,71.4%
14,NC(=O)c1ccccc1OCC(O)CO (centres undefined),108%
15,CC1=C/C(=N\N=C2/C=C(C)CC(C)(C)C2)CC(C)(C)C1,84.1%
16,Nc1ncc(-c2ccc3ncnc(Nc4cncc(Cl)c4)c3c2)cn1,92.5%
17,Cc1cc(O)c2c(c1)C1OC(=O)CCCCCN1C1=C2C(=O)c2cccc(OC3CC(O)C(O)C(C)O3)c2C1=O (centres undefined),79.2%
18,Nc1ccccc1NC(=O)c1ccc(CN2CCC/C(=C\c3cccc(Cl)c3)C2=O)cc1,-24.5% (active)
19,CCc1nn(Cc2ccccc2)c2nc(C)c(CCc3ccccc3)c(Cl)c12,82.7%
